Results from PubChem BioAssay (Tox21).
Several values for one entry are separate records, joined by “and”; a condition that tells them apart may be missing. Equal values may be shown once. Records with an inconclusive call do not appear. Where a call stands in place of a potency, no number is given. Activity calls are given as the source filed them. Unless noted, calls come from the whole dose curve; as a rule, active = well fitted curve in the direction sought with a large enough effect in the repeat runs; inconclusive = weak or mixed curves; inactive = no such curve, though single readings can be large; an effect the other way counts as inactive or inconclusive.

Columns and labels:
[1] = target: Acetylcholinesterase (Homo sapiens) (UniProt P22303); assay: Acetylcholinesterase (AChE) small molecule antagonists: enzyme-based qHTS assay with human liver microsomes (AID 1347399; calls by dose curve; note: nearly all actives have a fitted effect of over 60% in size); settings: Potency: qHTS inhibition; outcome: qHTS inhibition
Acetylcholinesterase (Homo sapiens), sequence (P22303 whole entry, looked up): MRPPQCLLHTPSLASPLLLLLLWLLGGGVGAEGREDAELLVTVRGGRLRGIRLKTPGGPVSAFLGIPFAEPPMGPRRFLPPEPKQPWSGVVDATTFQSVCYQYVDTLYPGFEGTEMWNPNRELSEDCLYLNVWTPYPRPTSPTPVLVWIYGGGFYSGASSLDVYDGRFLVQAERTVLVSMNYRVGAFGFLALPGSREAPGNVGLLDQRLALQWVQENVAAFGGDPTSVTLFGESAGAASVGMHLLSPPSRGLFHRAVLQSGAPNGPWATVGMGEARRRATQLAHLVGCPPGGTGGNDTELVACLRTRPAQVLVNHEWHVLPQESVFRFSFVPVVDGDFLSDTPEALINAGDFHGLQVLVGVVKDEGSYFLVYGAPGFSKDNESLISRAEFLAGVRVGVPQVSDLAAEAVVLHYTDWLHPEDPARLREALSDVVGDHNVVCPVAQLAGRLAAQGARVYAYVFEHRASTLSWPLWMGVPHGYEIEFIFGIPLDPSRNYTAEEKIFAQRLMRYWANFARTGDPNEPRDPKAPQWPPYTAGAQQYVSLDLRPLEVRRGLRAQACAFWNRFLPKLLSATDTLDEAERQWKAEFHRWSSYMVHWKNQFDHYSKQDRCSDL
In short: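 Recombinant human AChE (50 mU/mL in the enzyme mix) and human liver microsomes (0.25 mg/mL final) were preincubated with compound and NADPH (0.25 mg/mL final) for 30 min at 37 C. Acetylthiocholine/DTNB was then added; thiocholine was read colorimetrically after 10 min at room temperature.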

[2] = target: Cytochrome P450 2D6 (Homo sapiens) (UniProt P10635); assay: Cytochrome P450 Family 2 Subfamily D Member 6 (CYP2D6) small molecule antagonists: luciferase reporter qHTS assay (AID 1671196); note: series mostly up to about 120 µM; nearly all actives have a fitted effect of over 50% in size
Cytochrome P450 2D6 (Homo sapiens), sequence (P10635 whole entry, looked up): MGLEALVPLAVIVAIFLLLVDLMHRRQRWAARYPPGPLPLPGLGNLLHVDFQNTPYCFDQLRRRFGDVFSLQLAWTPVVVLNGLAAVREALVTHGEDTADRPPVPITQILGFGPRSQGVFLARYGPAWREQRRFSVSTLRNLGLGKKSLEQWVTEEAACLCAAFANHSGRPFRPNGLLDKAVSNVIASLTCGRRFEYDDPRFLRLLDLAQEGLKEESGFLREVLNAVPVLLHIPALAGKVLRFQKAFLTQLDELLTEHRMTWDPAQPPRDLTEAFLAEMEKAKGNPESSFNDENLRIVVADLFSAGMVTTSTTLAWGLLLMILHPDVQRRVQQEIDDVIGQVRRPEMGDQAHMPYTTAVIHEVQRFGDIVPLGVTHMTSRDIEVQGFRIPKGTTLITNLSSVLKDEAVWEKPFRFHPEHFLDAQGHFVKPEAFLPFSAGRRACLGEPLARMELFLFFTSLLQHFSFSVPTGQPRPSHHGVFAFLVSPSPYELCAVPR
In short: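 CYP2D6 activity was followed as luminescence from its luciferin product after a 1 h NADPH-driven reaction at room temperature. Enzyme-substrate mix and compound were pre-incubated for 10 min, and the signal was read 20 min after adding detection reagent.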

[3] = target: Cytochrome P450 2C9 (Homo sapiens) (UniProt P11712); assay: Cytochrome P450 Family 2 Subfamily C Member 9 (CYP2C9) small molecule antagonists: luciferase reporter qHTS assay (AID 1671198); note: nearly all actives have a fitted effect of over 50% in size; note: potency is the fitted concentration of half-maximal effect
Cytochrome P450 2C9 (Homo sapiens), sequence (P11712 whole entry, looked up): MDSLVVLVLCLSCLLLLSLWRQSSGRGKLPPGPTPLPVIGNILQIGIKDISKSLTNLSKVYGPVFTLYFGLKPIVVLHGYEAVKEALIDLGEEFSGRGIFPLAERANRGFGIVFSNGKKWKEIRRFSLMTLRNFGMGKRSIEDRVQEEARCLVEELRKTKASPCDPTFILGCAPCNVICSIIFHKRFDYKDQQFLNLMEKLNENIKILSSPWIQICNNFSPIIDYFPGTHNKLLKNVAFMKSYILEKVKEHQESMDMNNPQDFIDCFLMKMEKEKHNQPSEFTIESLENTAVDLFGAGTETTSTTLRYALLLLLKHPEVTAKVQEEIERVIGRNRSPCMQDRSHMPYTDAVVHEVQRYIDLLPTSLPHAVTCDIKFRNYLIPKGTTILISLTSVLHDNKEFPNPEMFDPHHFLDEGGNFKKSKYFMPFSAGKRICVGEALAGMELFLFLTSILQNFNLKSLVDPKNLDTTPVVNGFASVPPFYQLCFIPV
In short: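 P450-Glo proluciferin substrate with CYP2C9 enzyme; 10 min RT preincubation, then NADPH regeneration 1 h at 37C; luciferin detection reagent 20 min RT, luminescence in relative luminescence units.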

[4] = target: Cytochrome P450 1A2 (Homo sapiens) (UniProt P05177); assay: Cytochrome P450 Family 1 Subfamily A Member 2 (CYP1A2) small molecule antagonists: luciferase reporter qHTS assay (AID 1671199); note: nearly all actives have a fitted effect of over 50% in size; note: potency is the fitted concentration of half-maximal effect
Cytochrome P450 1A2 (Homo sapiens), sequence (P05177 whole entry, looked up): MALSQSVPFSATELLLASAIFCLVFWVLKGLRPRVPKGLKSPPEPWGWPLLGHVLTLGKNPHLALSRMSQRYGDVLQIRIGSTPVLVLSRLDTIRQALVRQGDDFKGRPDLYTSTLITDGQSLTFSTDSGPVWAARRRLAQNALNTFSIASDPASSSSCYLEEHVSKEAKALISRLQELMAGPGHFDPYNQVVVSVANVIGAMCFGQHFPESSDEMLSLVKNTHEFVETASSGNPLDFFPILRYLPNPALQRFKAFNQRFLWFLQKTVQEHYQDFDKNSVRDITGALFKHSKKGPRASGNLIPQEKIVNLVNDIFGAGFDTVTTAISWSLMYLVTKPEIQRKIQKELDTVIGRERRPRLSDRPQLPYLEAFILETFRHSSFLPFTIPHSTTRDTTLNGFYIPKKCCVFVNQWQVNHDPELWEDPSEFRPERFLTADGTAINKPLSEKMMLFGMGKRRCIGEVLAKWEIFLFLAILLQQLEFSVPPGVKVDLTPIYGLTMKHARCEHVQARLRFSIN
In short: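 Luminescence from luciferin formed by CYP1A2 from a proluciferin substrate, read 20 min after detection reagent. Compound was pre-incubated 10 min with enzyme-substrate, and reaction started with NADPH regeneration solution for 1 h at room temperature; furafylline control.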

[5] = target: Voltage-gated inwardly rectifying potassium channel KCNH2 (Homo sapiens) (UniProt Q12809); assay: Human Ether-a-go-go-Related Gene (hERG) channel small molecule antagonists: fluorescence cell-based qHTS assay (AID 1671200); note: nearly all actives have a fitted effect of over 50% in size; note: potency is the fitted concentration of half-maximal effect
Voltage-gated inwardly rectifying potassium channel KCNH2 (Homo sapiens), sequence (Q12809 whole entry, looked up): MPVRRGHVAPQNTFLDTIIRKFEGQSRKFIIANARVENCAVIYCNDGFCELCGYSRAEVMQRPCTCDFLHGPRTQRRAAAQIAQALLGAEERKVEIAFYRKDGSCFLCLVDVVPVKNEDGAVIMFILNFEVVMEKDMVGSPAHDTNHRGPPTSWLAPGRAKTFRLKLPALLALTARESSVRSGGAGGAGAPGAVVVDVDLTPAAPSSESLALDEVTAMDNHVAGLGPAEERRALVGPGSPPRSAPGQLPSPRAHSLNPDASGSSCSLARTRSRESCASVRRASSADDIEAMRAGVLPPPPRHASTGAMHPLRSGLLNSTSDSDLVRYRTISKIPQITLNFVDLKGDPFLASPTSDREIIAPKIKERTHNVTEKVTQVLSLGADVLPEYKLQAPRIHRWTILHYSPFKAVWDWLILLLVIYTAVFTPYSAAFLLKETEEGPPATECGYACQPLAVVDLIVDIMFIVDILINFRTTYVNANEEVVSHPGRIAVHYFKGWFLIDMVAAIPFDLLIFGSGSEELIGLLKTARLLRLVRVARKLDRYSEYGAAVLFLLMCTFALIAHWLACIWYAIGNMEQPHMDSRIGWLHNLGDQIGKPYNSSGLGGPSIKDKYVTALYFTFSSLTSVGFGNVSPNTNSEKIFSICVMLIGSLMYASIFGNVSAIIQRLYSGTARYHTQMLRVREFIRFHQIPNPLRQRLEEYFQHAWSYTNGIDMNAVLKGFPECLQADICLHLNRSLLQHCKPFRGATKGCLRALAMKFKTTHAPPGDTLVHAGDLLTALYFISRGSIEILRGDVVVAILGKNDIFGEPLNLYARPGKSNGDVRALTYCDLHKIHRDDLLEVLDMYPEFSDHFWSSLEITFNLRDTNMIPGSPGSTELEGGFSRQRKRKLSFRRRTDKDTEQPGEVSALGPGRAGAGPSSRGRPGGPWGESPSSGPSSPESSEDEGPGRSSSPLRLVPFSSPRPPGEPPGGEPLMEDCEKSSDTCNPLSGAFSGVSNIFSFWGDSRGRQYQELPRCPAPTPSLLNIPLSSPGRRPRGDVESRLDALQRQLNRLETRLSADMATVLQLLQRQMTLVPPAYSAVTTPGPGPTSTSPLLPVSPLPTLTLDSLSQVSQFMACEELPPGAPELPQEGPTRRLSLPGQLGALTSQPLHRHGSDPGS
In short: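 Measured: Tl+ flux via fluorescence (480/540 nm) in hERG-expressing U2OS cells after 1 h dye loading at room temperature.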

[6] = target: Cytochrome P450 3A4 (Homo sapiens) (UniProt P08684); assay: Cytochrome P450 Family 3 Subfamily A Member 4 (CYP3A4) small molecule antagonists: luciferase reporter qHTS assay (AID 1671201)
Cytochrome P450 3A4 (Homo sapiens), sequence (P08684 whole entry, looked up): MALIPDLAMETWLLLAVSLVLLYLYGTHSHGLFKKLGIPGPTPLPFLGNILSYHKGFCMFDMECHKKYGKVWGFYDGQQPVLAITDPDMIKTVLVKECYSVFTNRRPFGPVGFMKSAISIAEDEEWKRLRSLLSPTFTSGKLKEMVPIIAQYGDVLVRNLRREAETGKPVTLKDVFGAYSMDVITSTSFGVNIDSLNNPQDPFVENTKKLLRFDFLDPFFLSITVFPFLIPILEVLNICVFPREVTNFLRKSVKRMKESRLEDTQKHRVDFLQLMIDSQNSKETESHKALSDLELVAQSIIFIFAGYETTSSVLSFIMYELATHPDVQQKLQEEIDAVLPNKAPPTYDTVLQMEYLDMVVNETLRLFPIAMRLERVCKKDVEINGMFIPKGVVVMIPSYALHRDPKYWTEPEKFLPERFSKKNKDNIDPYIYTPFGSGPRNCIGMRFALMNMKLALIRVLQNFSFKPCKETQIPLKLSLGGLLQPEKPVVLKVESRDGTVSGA
In short: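 Setup: enzyme-substrate mix, compound pin transfer, 10 min RT. Reaction: NADPH regeneration solution, 1 h RT. Readout: detection reagent stops turnover, luminescence measured after 20 min, expressed in relative luminescence units.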

[7] = target: Cytochrome P450 2C19 (Homo sapiens) (UniProt P33261); assay: Cytochrome P450 Family 2 Subfamily C Member 19 (CYP2C19) small molecule antagonists: luciferase reporter qHTS assay (AID 1671197); note: nearly all actives have a fitted effect of over 65% in size; note: potency is the fitted concentration of half-maximal effect
Cytochrome P450 2C19 (Homo sapiens), sequence (P33261 whole entry, looked up): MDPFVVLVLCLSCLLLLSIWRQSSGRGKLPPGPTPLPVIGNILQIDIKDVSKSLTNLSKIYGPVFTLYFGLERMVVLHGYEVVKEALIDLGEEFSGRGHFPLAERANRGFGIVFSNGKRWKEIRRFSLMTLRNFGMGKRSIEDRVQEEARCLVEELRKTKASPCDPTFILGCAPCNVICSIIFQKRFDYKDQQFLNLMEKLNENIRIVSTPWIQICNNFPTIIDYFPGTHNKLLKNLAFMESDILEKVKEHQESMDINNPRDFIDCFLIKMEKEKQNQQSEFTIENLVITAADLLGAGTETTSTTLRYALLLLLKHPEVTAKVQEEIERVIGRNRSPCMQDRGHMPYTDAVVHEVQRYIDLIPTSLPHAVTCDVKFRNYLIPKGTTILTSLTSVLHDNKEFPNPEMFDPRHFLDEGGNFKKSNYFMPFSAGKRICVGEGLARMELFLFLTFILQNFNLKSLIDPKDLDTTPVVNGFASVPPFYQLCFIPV
In short: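 CYP2C19 P450-Glo, 1536-well qHTS. Cpd + enzyme/proluciferin substrate 10 min RT; + NADPH regen, 37C 1 h; stop with luciferin detection reagent, 20 min RT, luminescence (RLU). Pos ctrl ketoconazole.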

Structure (SMILES) | Potency [1] | Potency [2] | Potency [3] | Potency [4] | Potency [5] | Potency [6] | Potency [7]
O=C(O)C(F)(F)C(F)(F)C(F)(F)C(F)(F)C(F)(F)F | inactive | inactive | 15.9 µM (active) | inactive | inactive | inactive | –
CCCCCCCCCCCCN(C)C | inactive | inactive | inactive | 35.6 µM (active) | inactive | – | –
CC(C)CCCCCCCOC(=O)c1ccccc1C(=O)OCCCCCCCC(C)C | inactive | inactive | – | inactive | inactive | inactive | inactive
CC(C)c1ccc(NC(=O)N(C)C)cc1 | inactive | inactive | – | 15.9 µM (active) | inactive | – | 31.7 µM (active)
C=CCc1ccccc1O | inactive | inactive | – | 31.7 µM (active) | inactive | inactive | inactive
CON(C)C(=O)Nc1ccc(Cl)cc1 | inactive | inactive | – | 7.1 µM (active) | inactive | inactive | 39.9 µM (active)
CCC[N+](CCC)(CCC)CCC | inactive | – | inactive | – | – | inactive | –
O=C(N/N=C/c1ccc([N+](=O)[O-])o1)c1cc([N+](=O)[O-])cc([N+](=O)[O-])c1O | – | inactive | 30.9 µM (active) | inactive | inactive | inactive | inactive
O=C1CC[C@@]2(O)[C@H]3Cc4ccc(O)c5c4[C@@]2(CCN3CC2CC2)[C@H]1O5 | inactive | – | inactive | inactive | inactive | – | inactive
CCc1ccccc1N | inactive | – | – | – | inactive | – | 89.4 µM (active)
CC(C)c1ccc(OP(=O)(Oc2ccc(C(C)C)cc2)Oc2ccc(C(C)C)cc2)cc1 | inactive | – | 2.26 µM (active) and 3.17 µM (active) and 2.83 µM (active) | 22.6 µM (active) and 15.9 µM (active) and 17.8 µM (active) | 17.5 µM (active) and 21.9 µM (active) | inactive | 3.58 µM (active) and 3.56 µM (active) and 2.83 µM (active)
